This is an account of results in PubChem BioAssay AID1857 (The Scripps Research Institute Molecular Screening Center, 2009).

Screen size: about 1,300 compounds; about 290 (22%) were called active. These entries were drawn from the full list. A number with no mark means an inactive call.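 How the source made its calls: active means inhibition above the mean of all tested compounds plus 3 SD (cut at about 19% in these data); inactive means the rest.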

This experiment has as its system VIM-2 metallo-beta-lactamase (Pseudomonas aeruginosa). Put plainly: VIM-2 CCF2 hydrolysis inhibition, orthogonal readout – biochemical, FRET, epi-absorbance artifact exclusion, artefact control for selective VIM-2 inhibitor project, confirmation (AID 1857).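 Further: 0% = VIM-2 plus DMSO and 100% = no enzyme wells.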 The following applies: purified VIM-2, CCF2 FRET substrate hydrolysis; at 5.6 µM; stronger effect = higher value.
The term inhibition denotes the drop in the measured response relative to a control, in per cent. With `C=CCn1c(-c2ccccc2OCC)n[nH]c1=S`, the inhibition is 40.4% (active).

For `Cc1cc([N+](=O)[O-])c(-c2ccc(/C=N/n3cnnc3)o2)cc1Cl`, the inhibition is -0.73%.

As to `COc1nc(N=C(N)N)nc2c(C)cccc12`, the inhibition was -4.99%.

As for `CC1CCCC(C)N1CCCNC(=O)c1cc2c(=O)n(C)c3ccccc3c2n1C` (configuration not stated), the inhibition was -7.42%.

`COc1ccc(CCn2c(=N)c(C(=O)NCC3CCCO3)cc3c(=O)n4cccc(C)c4nc32)cc1OC` (configuration not stated): the inhibition was -3.31%.

On to `COc1cc(NC(=O)C2=C(C)OCCS2)c(Cl)cc1C(=O)NCCN1CCN(C)CC1`, for which the inhibition was 2.07%.

Turning to `Cc1cc(-c2ccc(/C=N/n3cnnc3)o2)c([N+](=O)[O-])cc1C`, the inhibition is -2.34%.

As to `CN1CCN(c2ccc(NC(=O)c3ccc4c(c3)[nH]c(=O)n4Cc3ccc(F)cc3)cc2)CC1`, the inhibition is -0.35%.

For `Nc1cccc2c1C(=O)N(Cc1nnc(-c3ccccc3Br)o1)C2=O`, the inhibition is 29.6% (active).

For `CCOc1cc(/C=C2\SC(N3CCCCC3)=NC2=O)ccc1O`, the inhibition was 1.41%.

Take `Nc1nnc2c(C(F)(F)F)nc3ccccc3n12`: the inhibition is 2.08%.

For the molecule `COC(=O)c1ccc(-c2noc(CN(Cc3ccccn3)CC3CCCO3)n2)cc1` (configuration not stated), the inhibition is -11.9%.

As for `O=C(COc1cc2oc(=O)c3c(c2cc1Cl)CCC3)NCCCN1CCOCC1`, the inhibition was -0.64%.

In the case of `CCN1CCN(CCNC(=O)c2ccc3c(c2)NC(=O)/C(=C\c2ccc(OC)c(OC)c2)S3)CC1`, the inhibition was 31% (active).

For the molecule `CCc1cc(=O)oc2cc(C)cc(OCC(=O)N3CCC[C@@H]3C(=O)O)c12`, the inhibition is 32.9% (active).

Regarding `CC(NS(=O)(=O)c1ccccc1)c1n[nH]c(=S)n1-c1ccccc1` (configuration not stated), the inhibition was 38.4% (active).

For `O=C(NC(=S)Nc1ccccc1C(=O)O)c1ccc(-c2ccc(Br)cc2)o1`, the inhibition was 11.2%.

In the case of `Cc1cc(C)c2nc3nc(C)cc(C)c3c(N)c2c1`, the inhibition is -10.3%.

In the case of `Cc1ccc(Cl)cc1-c1ccc(/C=N/n2cnnc2)o1`, the inhibition was -0.56%.

With `Cc1nc2ccccc2c2oc(C(=O)NCCCN3CCC(C)CC3)cc12`, the inhibition is 1.71%.

`COc1ccc(Nc2cc(C)nc(-n3nc(C)cc3C)n2)cc1`: the inhibition is -53.5%.

Turning to `O=c1[nH]c(-c2ccccc2)c(-c2ccccc2)[nH]1`, the inhibition was -3.81%.

As for `CC(C)(C)CC(=O)Nc1nnc(SCC(=O)NCc2cccs2)s1`, the inhibition was 45.5% (active).

On to `NC(=O)C1CCN(C(=O)COc2ccc3c4c(c(=O)oc3c2)CCC4)CC1`, for which the inhibition is -2.54%.

On to `O=C(NCCCN1CCOCC1)c1cnn2c(-c3ccccc3)cc(-c3ccccc3)nc12`, for which the inhibition was -2.83%.

With `CN(C)CCNc1ccc(-c2n[nH]c(=O)c3ccccc23)cc1[N+](=O)[O-]`, the inhibition was -1.97%.

Regarding `Cc1cc(NCc2ccco2)n2c(nc3ccccc32)c1C#N`, the inhibition was -12.9%.
